Source: the supplement of paper PMC10849652
About 8,800 targets were measured; listed, in parts, are those with a hit and a random draw of the rest. About 0.5% of all pairs of compound and target were hits. Unmarked numbers belong to inactive results.

Columns and labels:
Experiment in all cases: log2 fold change, soluble protein after heating vs DMSO (PISA); higher = thermal stabilisation; K562 lysate, 10 uM; active = over 0.2 and 3.5 SD of the protein, either way, in both replicates (recomputed)
[1] = compound: C=CC(=O)N1CCC[C@@H](n2nc(-c3ccc(Oc4ccccc4)cc3)c3c(N)ncnc32)C1 [ibrutinib]
Procedure, shortened: (§1)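 Quantification was by TMTpro 16plex LC-MS/MS with equalised channel sums, applied to the supernatant after 21,000xg for 90 min. Samples were crude K562 extract at 1 mg/mL protein in PBS pH 7.4 with 1 mM MgCl2, treated with 10 μM compound for 30 min, heated for 3 min across 48°C-58°C, pooled and brought to 0.5% NP-40 at 4°C. Values are log-two fold changes in thermal stability relative to solvent controls, from duplicates.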

[2] = compound: CC(=O)c1cnc2ccc(-c3cc(Cl)c(O)c(Cl)c3)nc2c1N[C@H]1CC[C@H](CN(C)C)CC1
Procedure, shortened: as §1

[3] = compound: CC(C)(C)Cn1c(N)nc2ccc(-c3[nH]c(C(C)(C)C)nc3-c3ccc(F)cc3)nc21 [ralimetinib]
Procedure, shortened: as §1

[4] = compound: CC(C)(O)CC(=O)NCCn1ccc2ncnc(Nc3ccc(Oc4cccc(C(F)(F)F)c4)c(Cl)c3)c21
Procedure, shortened: as §1

[5] = compound: CC(C)C1=C2N=C(C=C(N2N=C1)NCC3=CC=CC=C3)NCCCCCCN
Procedure, shortened: as §1

[6] = compound: CC1=C(C(CC(=O)N1)C2=CC=C(C=C2)C(F)(F)F)C(=O)NC3=C(C=C4C(=C3)C=NN4)F
Procedure, shortened: as §1

[7] = compound: CC1=C(C2=C(C=C1)C(=O)C3=CC=CC=C3N2CCCN)C
Procedure, shortened: as §1

[8] = compound: CC1=C(C=C(C=C1)NC(=O)C2=CC(=CC=C2)C(C)(C)C#N)NC3=CC4=C(C=C3)N=CN(C4=O)C
Procedure, shortened: as §1

[9] = compound: CC1=C(C=C(C=C1)NC(=O)C2=CC(=CC=C2)N(C)C)NC(=O)C3=CC=C(C=C3)O
Procedure, shortened: as §1

[10] = compound: CC1=CC=C(C=C1)SC2=C3C=C(SC3=CN=C2)C(=O)N
Procedure, shortened: as §1

[11] = compound: CCCS(=O)(=O)Nc1ccc(F)c(C(=O)c2c[nH]c3ncc(-c4ccc(Cl)cc4)cc23)c1F [vemurafenib]
Procedure, shortened: as §1

[12] = compound: CCCS(=O)(=O)Nc1ccc(F)c(C(=O)c2c[nH]c3ncc(Cl)cc23)c1F
Procedure, shortened: as §1

[13] = compound: CCN(CCCOc1ccc2c(Nc3cc(CC(=O)Nc4cccc(F)c4)[nH]n3)ncnc2c1)CCOP(=O)(O)O [barasertib]
Procedure, shortened: as §1

[14] = compound: CC[C@@H]1C(=O)N(C)c2cnc(Nc3ccc(C(=O)NC4CCN(C)CC4)cc3OC)nc2N1C1CCCC1
Procedure, shortened: as §1

[15] = compound: CC[C@@H]1C(=O)N(C)c2cnc(Nc3ccc(C(=O)N[C@H]4CC[C@H](N5CCN(CC6CC6)CC5)CC4)cc3OC)nc2N1C(C)C [volasertib]
Procedure, shortened: as §1

[16] = compound: CCn1c(C(=O)N(C2CC2)C2CC2)cc2c3c(ncn3C)c(Nc3cc(C)n(C)n3)nc21
Procedure, shortened: as §1

[17] = compound: CCn1cc(-c2ccnc3[nH]c(-c4cccc(CN(C)C)c4)cc23)c(-c2ccc(NC(=O)N(C)C)cc2)n1
Procedure, shortened: as §1

[18] = compound: CN1CCC(CNc2ccc3ncc(-c4cccc(OC(F)(F)F)c4)n3n2)CC1
Procedure, shortened: as §1

[19] = compound: CN1CCN(CCOc2cc(OC3CCOCC3)c3c(Nc4c(Cl)ccc5c4OCO5)ncnc3c2)CC1 [saracatinib]
Procedure, shortened: as §1

[20] = compound: CN1CCN(c2nc(C3=C(c4c[nH]c5ccccc45)C(=O)NC3=O)c3ccccc3n2)CC1 [sotrastaurin]
Procedure, shortened: as §1

Sequence of UniProt P31949 (P31949 whole entry, looked up): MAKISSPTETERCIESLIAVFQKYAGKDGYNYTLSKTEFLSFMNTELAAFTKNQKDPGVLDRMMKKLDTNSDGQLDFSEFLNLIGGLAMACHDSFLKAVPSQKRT
Sequence of UniProt Q7L523 (Q7L523 whole entry, looked up): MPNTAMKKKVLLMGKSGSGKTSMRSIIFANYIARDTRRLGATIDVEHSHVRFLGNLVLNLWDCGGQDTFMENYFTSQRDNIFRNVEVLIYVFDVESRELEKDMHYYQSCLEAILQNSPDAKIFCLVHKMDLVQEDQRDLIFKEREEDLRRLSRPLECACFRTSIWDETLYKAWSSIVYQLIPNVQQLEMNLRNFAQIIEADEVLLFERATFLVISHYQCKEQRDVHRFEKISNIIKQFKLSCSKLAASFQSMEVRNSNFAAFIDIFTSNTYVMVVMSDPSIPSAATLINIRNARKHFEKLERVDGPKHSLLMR
Sequence of UniProt Q9GZR2 (Q9GZR2 whole entry, looked up): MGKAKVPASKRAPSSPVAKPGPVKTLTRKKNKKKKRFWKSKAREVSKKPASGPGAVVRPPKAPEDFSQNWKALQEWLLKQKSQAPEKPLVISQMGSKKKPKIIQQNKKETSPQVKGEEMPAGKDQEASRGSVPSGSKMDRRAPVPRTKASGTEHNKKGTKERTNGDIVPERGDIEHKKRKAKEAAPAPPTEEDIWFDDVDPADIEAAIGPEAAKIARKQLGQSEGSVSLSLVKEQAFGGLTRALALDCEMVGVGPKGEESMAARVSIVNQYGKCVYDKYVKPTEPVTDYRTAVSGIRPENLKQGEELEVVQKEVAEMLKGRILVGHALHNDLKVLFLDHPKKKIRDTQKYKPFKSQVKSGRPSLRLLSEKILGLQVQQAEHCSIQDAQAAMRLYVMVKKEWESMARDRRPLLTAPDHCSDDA
Sequence of UniProt P40937 (P40937 whole entry, looked up): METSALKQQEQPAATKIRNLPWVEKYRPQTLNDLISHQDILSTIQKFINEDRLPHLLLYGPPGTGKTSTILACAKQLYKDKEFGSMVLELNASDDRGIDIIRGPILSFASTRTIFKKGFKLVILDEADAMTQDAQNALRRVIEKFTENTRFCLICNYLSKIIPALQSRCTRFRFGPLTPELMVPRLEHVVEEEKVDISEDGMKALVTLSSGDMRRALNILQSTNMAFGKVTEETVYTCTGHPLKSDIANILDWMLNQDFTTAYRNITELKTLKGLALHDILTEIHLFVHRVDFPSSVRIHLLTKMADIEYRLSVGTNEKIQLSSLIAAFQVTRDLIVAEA
Sequence of UniProt P49792 (P49792 whole entry, looked up): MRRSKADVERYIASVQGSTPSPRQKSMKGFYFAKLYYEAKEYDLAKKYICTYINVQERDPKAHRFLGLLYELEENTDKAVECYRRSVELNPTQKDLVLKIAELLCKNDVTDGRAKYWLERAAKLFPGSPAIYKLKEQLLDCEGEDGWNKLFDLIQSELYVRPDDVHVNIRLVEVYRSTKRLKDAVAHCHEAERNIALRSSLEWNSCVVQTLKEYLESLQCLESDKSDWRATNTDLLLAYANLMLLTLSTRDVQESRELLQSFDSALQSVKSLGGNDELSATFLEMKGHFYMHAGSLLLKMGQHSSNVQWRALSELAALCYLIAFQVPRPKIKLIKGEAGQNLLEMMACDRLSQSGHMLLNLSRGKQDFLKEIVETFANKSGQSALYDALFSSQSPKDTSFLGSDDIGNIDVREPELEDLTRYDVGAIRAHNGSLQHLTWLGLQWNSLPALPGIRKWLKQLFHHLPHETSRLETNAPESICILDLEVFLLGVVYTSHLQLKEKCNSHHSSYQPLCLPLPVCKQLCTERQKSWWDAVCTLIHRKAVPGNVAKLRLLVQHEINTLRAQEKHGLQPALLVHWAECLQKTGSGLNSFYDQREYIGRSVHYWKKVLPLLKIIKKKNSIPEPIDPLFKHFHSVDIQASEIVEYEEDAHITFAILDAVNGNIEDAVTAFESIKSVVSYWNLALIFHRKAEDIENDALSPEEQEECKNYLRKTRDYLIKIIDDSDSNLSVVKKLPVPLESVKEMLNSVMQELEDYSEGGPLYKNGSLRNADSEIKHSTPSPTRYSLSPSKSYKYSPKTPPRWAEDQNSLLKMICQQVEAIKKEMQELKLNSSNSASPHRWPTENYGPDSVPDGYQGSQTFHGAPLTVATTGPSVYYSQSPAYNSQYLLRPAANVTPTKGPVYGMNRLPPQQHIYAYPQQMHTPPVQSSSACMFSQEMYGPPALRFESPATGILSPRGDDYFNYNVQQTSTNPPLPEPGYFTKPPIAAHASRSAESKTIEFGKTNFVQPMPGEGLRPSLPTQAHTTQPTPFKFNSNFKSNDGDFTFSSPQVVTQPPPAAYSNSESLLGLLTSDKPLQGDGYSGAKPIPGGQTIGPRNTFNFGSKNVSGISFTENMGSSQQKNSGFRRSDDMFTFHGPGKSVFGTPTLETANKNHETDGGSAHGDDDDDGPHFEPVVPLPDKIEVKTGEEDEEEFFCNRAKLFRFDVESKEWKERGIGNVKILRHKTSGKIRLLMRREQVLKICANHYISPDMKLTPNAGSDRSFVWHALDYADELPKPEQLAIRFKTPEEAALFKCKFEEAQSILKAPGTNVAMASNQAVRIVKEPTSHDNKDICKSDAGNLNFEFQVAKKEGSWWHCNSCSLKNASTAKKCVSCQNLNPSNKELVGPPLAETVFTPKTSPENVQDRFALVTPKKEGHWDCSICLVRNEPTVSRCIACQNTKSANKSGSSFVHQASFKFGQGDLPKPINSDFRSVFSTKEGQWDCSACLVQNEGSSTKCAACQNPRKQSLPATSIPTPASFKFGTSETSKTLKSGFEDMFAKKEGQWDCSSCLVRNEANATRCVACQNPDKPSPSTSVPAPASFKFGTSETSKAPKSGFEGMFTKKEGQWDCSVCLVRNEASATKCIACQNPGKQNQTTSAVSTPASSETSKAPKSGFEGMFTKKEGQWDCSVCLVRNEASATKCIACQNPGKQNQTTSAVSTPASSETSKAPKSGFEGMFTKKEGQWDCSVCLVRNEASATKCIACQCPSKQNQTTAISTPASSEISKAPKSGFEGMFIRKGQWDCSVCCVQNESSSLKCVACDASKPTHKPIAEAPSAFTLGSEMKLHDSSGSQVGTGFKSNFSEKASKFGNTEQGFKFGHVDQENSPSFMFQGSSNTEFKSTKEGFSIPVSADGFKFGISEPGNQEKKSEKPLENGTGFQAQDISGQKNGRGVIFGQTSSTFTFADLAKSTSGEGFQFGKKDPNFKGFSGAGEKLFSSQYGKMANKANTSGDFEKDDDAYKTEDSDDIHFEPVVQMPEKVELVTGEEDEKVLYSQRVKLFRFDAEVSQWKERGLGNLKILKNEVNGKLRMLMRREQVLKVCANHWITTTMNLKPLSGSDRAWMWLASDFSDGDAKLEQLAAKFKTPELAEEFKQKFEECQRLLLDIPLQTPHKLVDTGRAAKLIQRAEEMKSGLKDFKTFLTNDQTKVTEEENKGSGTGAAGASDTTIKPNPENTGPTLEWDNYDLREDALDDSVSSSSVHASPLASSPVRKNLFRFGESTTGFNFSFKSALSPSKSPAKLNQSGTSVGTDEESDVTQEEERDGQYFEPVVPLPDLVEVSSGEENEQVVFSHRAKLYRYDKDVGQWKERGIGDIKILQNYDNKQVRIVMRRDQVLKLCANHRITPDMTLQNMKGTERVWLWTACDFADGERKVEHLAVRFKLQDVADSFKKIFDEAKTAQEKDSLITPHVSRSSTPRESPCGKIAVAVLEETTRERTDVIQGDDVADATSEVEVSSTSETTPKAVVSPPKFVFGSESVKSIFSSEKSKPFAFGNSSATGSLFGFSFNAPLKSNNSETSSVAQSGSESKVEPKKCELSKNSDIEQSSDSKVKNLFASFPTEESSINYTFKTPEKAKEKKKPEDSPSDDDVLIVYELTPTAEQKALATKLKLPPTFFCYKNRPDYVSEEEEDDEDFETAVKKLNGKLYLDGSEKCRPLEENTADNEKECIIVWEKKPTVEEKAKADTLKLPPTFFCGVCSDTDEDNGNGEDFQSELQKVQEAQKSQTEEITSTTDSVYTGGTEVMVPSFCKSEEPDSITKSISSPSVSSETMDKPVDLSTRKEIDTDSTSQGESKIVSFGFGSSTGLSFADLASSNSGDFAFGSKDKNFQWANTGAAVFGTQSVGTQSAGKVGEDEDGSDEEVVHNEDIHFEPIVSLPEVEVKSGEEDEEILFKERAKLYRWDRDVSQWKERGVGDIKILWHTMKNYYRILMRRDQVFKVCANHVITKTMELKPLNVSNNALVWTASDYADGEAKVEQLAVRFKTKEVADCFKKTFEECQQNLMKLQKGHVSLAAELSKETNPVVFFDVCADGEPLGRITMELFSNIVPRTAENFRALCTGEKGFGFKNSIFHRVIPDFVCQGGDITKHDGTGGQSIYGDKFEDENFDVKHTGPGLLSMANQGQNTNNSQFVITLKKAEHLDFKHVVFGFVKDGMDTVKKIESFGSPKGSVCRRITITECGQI
Sequence of UniProt P60059 (P60059 whole entry, looked up): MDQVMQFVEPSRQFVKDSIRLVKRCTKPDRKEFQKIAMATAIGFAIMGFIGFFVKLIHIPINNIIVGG
Sequence of UniProt Q15287 (Q15287 whole entry, looked up): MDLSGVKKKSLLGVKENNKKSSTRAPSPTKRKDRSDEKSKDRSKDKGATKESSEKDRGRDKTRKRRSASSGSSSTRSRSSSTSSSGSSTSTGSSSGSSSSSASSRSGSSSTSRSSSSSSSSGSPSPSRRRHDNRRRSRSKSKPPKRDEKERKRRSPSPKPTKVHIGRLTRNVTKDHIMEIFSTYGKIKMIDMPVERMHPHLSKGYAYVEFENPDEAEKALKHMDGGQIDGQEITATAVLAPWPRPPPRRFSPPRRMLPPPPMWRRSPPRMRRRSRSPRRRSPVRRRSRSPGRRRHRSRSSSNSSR

Row | Target | log2 fold change [1] | log2 fold change [2] | log2 fold change [3] | log2 fold change [4] | log2 fold change [5] | log2 fold change [6] | log2 fold change [7] | log2 fold change [8] | log2 fold change [9] | log2 fold change [10] | log2 fold change [11] | log2 fold change [12] | log2 fold change [13] | log2 fold change [14] | log2 fold change [15] | log2 fold change [16] | log2 fold change [17] | log2 fold change [18] | log2 fold change [19] | log2 fold change [20]
1 | RPLP0P6 (UniProt Q8NHW5) | 0.064 | -0.005 | -0.01 | -0.02 | -0.009 | -0.052 | -0.028 | 0.015 | 0.01 | -0.017 | -0.002 | 0.012 | -0.121 | 0.009 | -0.009 | -0.02 | -0.011 | 0.017 | -0.011 | -0.02
2 | RANBP2 (UniProt P49792) | 0.001 | -0.01 | 0.018 | -0.009 | -0.01 | 0.011 | 0.007 | 0 | 0.018 | -0.001 | -0.031 | 0.015 | 0.043 | -0.022 | -0.048 | 0.026 | -0.019 | -0.031 | 0.018 | 0.015
3 | RFC5 (UniProt P40937) | -0.038 | -0.001 | 0.046 | 0.02 | 0.012 | -0.002 | -0.009 | 0.014 | 0.025 | 0.018 | 0.034 | -0.003 | -0.017 | -0.039 | -0.079 | 0.022 | 0.137 | 0.005 | 0.008 | 0.043
4 | RAB3IL1 (UniProt E9PK89) | 0.066 | 0.045 | -0.028 | -0.08 | -0.069 | 0.052 | 0.071 | 0.025 | 0.135 | -0.031 | -0.154 | 0.031 | -0.001 | -0.079 | 0.031 | -0.054 | 0.026 | -0.047 | -0.043 | -0.013
5 | RPS6KA1 (UniProt Q15418) | 0.047 | 0.555 (active) | 0.32 | -0.077 | -0.011 | -0.032 | -0.035 | -0.043 | -0.052 | -0.023 | -0.037 | -0.004 | -0.006 | 0.037 | 0.029 | 0.019 | -0.004 | 0.116 | 0.101 | 0.103
6 | RARS (UniProt P54136) | -0.001 | -0.003 | 0.062 | 0.048 | 0.033 | -0.019 | 0.015 | -0.003 | 0.06 | 0.033 | -0.004 | -0.003 | 0.046 | -0.093 | -0.078 | 0.067 | 0.013 | -0.039 | 0.027 | 0.045
7 | REXO4 (UniProt Q9GZR2) | 0.014 | 0.027 | 0.021 | 0.074 | -0.024 | 0.023 | -0.053 | -0.043 | 0.056 | 0.008 | -0.018 | 0.007 | 0.088 | 0.013 | -0.034 | 0 | 0.452 (active) | -0.184 | -0.002 | 0.013
8 | RPS18 (UniProt P62269) | -0.016 | 0.01 | -0.006 | -0.02 | 0.008 | -0.037 | -0.1 | 0 | -0.006 | -0.012 | 0.006 | 0.022 | -0.007 | -0.014 | 0.018 | 0.009 | -0.219 (active) | 0.063 | 0.002 | 0
9 | RNPS1 (UniProt Q15287) | 0.04 | 0.042 | 0.007 | 0.006 | 0.005 | 0.138 | 0.003 | -0.057 | -0.032 | -0.032 | -0.03 | 0.001 | -0.008 | -0.175 | 0.043 | -0.022 | 0.02 | 0.077 | -0.04 | -0.003
10 | SEC61G (UniProt P60059) | 0.037 | 0 | -0.019 | -0.229 | -0.052 | -0.081 | -0.053 | 0.071 | 0.004 | 0.052 | 0.015 | -0.079 | 0.175 | 0.159 | 0.033 | -0.067 | -0.118 | 0.405 | -0.276 | -0.184
11 | RPS4X (UniProt P62701) | 0 | -0.003 | 0.009 | -0.021 | 0.022 | -0.026 | -0.116 | -0.008 | -0.001 | 0.034 | 0.001 | -0.014 | -0.033 | 0.001 | -0.007 | -0.025 | 0.242 (active) | -0.059 | -0.016 | -0.009
12 | RRAGA (UniProt Q7L523) | -0.114 | 0.008 | -0.112 | -0.524 | 0.006 | 0.005 | -0.089 | 0.079 | 0.343 | -0.113 | 0.111 | 0.092 | -0.004 | 0.014 | 0.042 | 0.139 | -0.011 | 0.051 | 0.081 | -0.014
13 | SERINC3 (UniProt Q13530) | 0.06 | -0.082 | 0.01 | -0.003 | -0.016 | -0.012 | -0.055 | 0.049 | -0.042 | -0.011 | 0.05 | 0.074 | -0.02 | 0.039 | 0.066 | -0.05 | -0.443 (active) | 0.224 | 0.052 | 0.081
14 | S100A11 (UniProt P31949) | -0.011 | -0.049 | -0.009 | -0.017 | -0.02 | -0.024 | 0.003 | 0.058 | 0.028 | 0.037 | 0.005 | -0.015 | 0.008 | 0.037 | 0.098 | 0.004 | -0.008 | -0.052 | 0.023 | -0.036
15 | RDH10 (UniProt Q8IZV5) | 0.016 | -0.015 | 0.04 | -0.013 | 0.03 | -0.007 | -0.033 | -0.045 | -0.034 | -0.016 | 0.054 | 0.032 | 0.027 | -0.011 | 0.035 | -0.072 | -0.067 | 0.062 | -0.035 | -0.006
16 | RPS26P11 (UniProt Q5JNZ5) | -0.037 | 0.004 | 0.008 | -0.034 | -0.019 | -0.013 | -0.034 | 0.024 | 0.025 | 0.016 | 0.012 | -0.01 | -0.03 | 0.041 | 0.017 | 0.02 | -0.688 (active) | 0.224 | 0.009 | 0.05
